Measurements from PubChem BioAssay AID2314 (National Center for Advancing Translational Sciences (NCATS), 2010).
Where “and” joins values, the source holds several entries; their conditions need not be identical. Equal entries are not always repeated. Screen size: about 300,000 compounds; about 37,000 (12%) were called active. The list comes from a sample in which actives are over-represented; it also holds similar structures and randomly drawn compounds. A number with no mark means an inactive call. No stated cut-off is given here; in the data, active means max response mostly above about 13% (no sharp cut-off); inactive means mostly below about 14%.

experiment: Cycloheximide Counterscreen for Small Molecule Inhibitors of Shiga Toxin; settings: cell reporter, cycloheximide protein synthesis inhibition counterscreen; active compounds read high; further: read at 38.3 µM for the half of the compounds with a filed dose; 0% is about no effect

| SMILES | max response |
| --- | --- |
| CCN(CC)C(=O)CC(c1ccc2c(c1)OCO2)c1c(OC)cc(OC)c2c(-c3ccccc3)cc(=O)oc12 (stereo not drawn) | 7.27% and 12.1% |
| O=C(Nc1cccc(-n2cnnn2)c1)c1cccnc1 | -4.68% |
| CCOc1ccc(C(=O)Nc2ccc(CN3CCOCC3)cc2)cc1Cl | 6.5% |
| CCc1ccc(-c2nc(SCC(=O)NC3CCCC3)n[nH]2)cc1 | 18.2% (active) |
| Cc1ccc(-c2noc(C3CCCN(C(=O)c4cccc(Cl)c4)C3)n2)o1 (stereo not drawn) | 47.3% (active) |
| Cc1ccn(CCC(=O)N2c3ccccc3CC2C)n1 (stereo not drawn) | -3.05% |
| CC(Oc1cccc(NC(=O)c2cccs2)c1)C(=O)c1ccccc1 (stereo not drawn) | 19.5% (active) |
| FC(F)(F)c1cccc(NC(=S)Nc2cccc(Cl)c2)c1 | -2.33% |
| O=C(c1ccco1)N1CCN(C(=O)c2ccc(COc3ccc(F)cc3)o2)CC1 | -1.31% |
| CCCCn1c(-c2cccc(C)c2)nc2cc3[nH]c(=O)c(C(C)C)nc3cc21 | 8.65% |
| CC(=O)Oc1ccc(-c2cccc(C(=O)N3CCCCC3)c2)cc1 | 12.6% (active) |
| CN(C)Cc1ccc(F)cc1Sc1cc(Cl)ccc1Cl | -1.42% |
| N#Cc1ccccc1NC(=O)COc1c(Br)cc(Br)c2cccnc12 | -3.08% |
| CCCn1c(C(O)c2ccc(OCC)cc2)nc2ccccc21 (stereo not drawn) | -3.7% |
| CC1CCC(NC(=O)CN(C)S(=O)(=O)c2ccc3c(c2)c(=O)n(C)c(=O)n3C)CC1 (stereo not drawn) | -2.52% |
| COc1ccc(CS(=O)/C(Cl)=C(/Cl)C(=O)Nc2ccc(OC)nc2)cc1 (stereo not drawn) | -16.6% |
| Cc1cc(OC(=O)c2ccc(OC(C)C)cc2)c([N+](=O)[O-])c(=O)[nH]1 | 10.8% |
| O=C(Cn1c(=O)n(CC2CS2)c2ccccc21)N1CCCCC1 (stereo not drawn) | 0.367% |
| O=C(CNC(=O)c1cc2c(s1)CCC2)Nc1ccccc1Br | 28.4% (active) |
| CC1CCCCN1C(=S)NCc1ccccc1 (stereo not drawn) | 0.333% |

| SMILES | max response |
| --- | --- |
| CCOC(=O)Cc1csc(NC(NC(=O)OCC)(C(F)(F)F)C(F)(F)F)n1 | -0.89% |
| O=C(CSc1nnnn1-c1ccc(O)cc1)c1ccc(F)cc1 | 23.5% (active) |
| CCOC(=O)NNC(=O)c1ccc(Cl)cc1 | 6.53% |
| CC(C)Cc1nc(Nc2ccc(S(=O)(=O)N3CCCC3)cc2)c2nnn(Cc3ccccc3)c2n1 | -1.7% |
| COc1ccccc1C1/C(=C(/O)c2ccc(C)cc2)C(=O)C(=O)N1Cc1ccco1 (stereo not drawn) | 3.34% |
| CCCC(=O)n1nc(-c2ccccc2)nc1N | -1.34% |
| O=C(Cn1cnc([N+](=O)[O-])n1)NCCc1ccccc1 | 6.14% |
| COc1ccc(S(=O)(=O)N(CC(=O)N/N=C/c2ccc(C(=O)O)cc2)Cc2ccccc2)cc1OC | -6.63% |
| CN(c1ccccc1)c1nc(N)c([N+](=O)[O-])c(NCc2ccco2)n1 | 1.96% |
| CC1=C(C(N)=O)C(c2ccc(F)cc2)n2nc(CCCO)nc2N1 (stereo not drawn) | 5.22% |
| CC(C)(C)C(=O)CN1C2=NCCN2c2ccccc21 | -2.32% |
| COCCNC(=S)N(CCc1c(C)[nH]c2ccc(C)cc12)Cc1cccnc1 | -0.385% |
| CCOC(=O)N1CCN(S(=O)(=O)c2ccc(-n3cnnn3)cc2)CC1 | -0.729% |
| Cc1ccc(-n2c(O)c(C=Nc3ccc(S(=O)(=O)Nc4ncccn4)cc3)c3ccccc3c2=O)cc1C | 9.64% |
| COc1ccc(OCc2nnc3n2N=C(c2ccccc2)C(CC(=O)O)S3)cc1 (stereo not drawn) | -4.15% |
| O=C1c2ccccc2NC(c2ccccn2)N1NS(=O)(=O)c1ccccc1 (stereo not drawn) | 3.3% |
| CCC(=O)Nc1ccc2c(c1)nc(CCN1CCN(c3ccccn3)CC1)n2C | -2.39% |
| CONC(=O)c1cc(OCC(F)(F)F)ccc1OCC(F)(F)F | -3.39% |
| O=C1/C(=C\c2ccccc2Cl)SC(=S)N1CCC(=O)N1CCCc2ccccc21 | -2.48% |
| COc1ccc(C(CC(=O)c2ccccc2)S(=O)(=O)c2ccccc2)cc1 (stereo not drawn) | 30% (active) |

| SMILES | max response |
| --- | --- |
| Cc1nn(C)c(C)c1CN(C(=O)CCc1nnc(Cc2c[nH]c3ccccc23)o1)C(C)C | -2.58% |
| O=C(c1cc(-c2ccc(O)cc2)on1)N1CCOCC1 | 27.7% (active) |
| S=c1nc2ccccc2c2nc(-c3cccnc3)[nH]n12 | -3.11% |
| CCCCNC(=O)N(O)C1N(/N=C/c2ccc(N(C)C)cc2)C(=S)SC1(C)C (stereo not drawn) | -1.87% |
| CC(=O)NCC(=O)N(C)C(C(=O)Nc1ccc2c(c1)OCCO2)c1ccccc1 (stereo not drawn) | -1.79% |
| Cc1ccc(NC(=O)O/N=C/c2cccc([N+](=O)[O-])c2)cc1 | 40.6% (active) |
| CCC(NC(=O)c1ccccc1NC(=O)c1ccccc1)C(=O)NNC(=O)CSc1nc2ccccc2o1 (stereo not drawn) | 16.5% (active) |
| C=C1CCN(C(CC(C)C)C(=O)N2CCOCC2)S(=O)(=O)c2ccccc21 (stereo not drawn) | 4.95% |
| CC(C)c1ccc(S(=O)(=O)N2CCC3(CC2)OCCO3)cc1 | -1.14% |
| CCC(C)Sc1nnc(-c2c[nH]c3ccccc23)n1CCOC (stereo not drawn) | -2.17% |
| Cc1ccc2nc(-c3ccccn3)cc(C(=O)Nc3ccc4c(c3)OCO4)c2c1 | 20.8% |
| CC(=O)NCCc1ccc(S(=O)(=O)Nc2ccc(C)c(S(=O)(=O)N3CCOCC3)c2)cc1 | -9.24% |
| Oc1[nH]c2ccc(Br)cc2c1N=Nc1nn[nH]n1 | 1.76% |
| Cc1nnc(SC(C)C(=O)Nc2ccc(S(=O)(=O)NC3CCCCC3)cc2)s1 (stereo not drawn) | -4.95% |
| COc1ccc(-c2nnc(SC(=O)N3c4ccccc4Sc4ccccc43)o2)cc1 | 9.5% |
| COc1ccc(C(C(=O)NC2CCCCC2)N(C(=O)c2snc(C(N)=O)c2N)c2ccccc2OC)cc1 (stereo not drawn) | -4.3% |
| Cc1cccc([C@@H]2[C@@H]3C(=O)N(Cc4ccccc4)C(=O)[C@@H]3[C@]3(C)C(=O)N(c4ccc(Br)cc4)C(=O)N23)c1 | 7.73% |
| CC1CN(c2nc(Nc3ccccc3)nc(N)c2[N+](=O)[O-])CC(C)O1 (stereo not drawn) | 1.21% |
